# Test results as given in the supplement of paper PMC11417369.
# ± gives the standard deviation of the averaged measurements. In all, about 25,000 sequences were measured (“ln(normalized median fluorescence intensity)”: median about 8.9, highest 2% from about 10 on). For the sample, the highest values were picked, then their nearest neighbours and some sequences at random.
# Tested on: PfAP2-LT AP2 domain (GST-tagged)
# Assay: gcPBM binding intensity (ln(normalized median fluorescence intensity)); higher = stronger DNA binding
# Summary of the method: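 For binding intensity, the highest Masliner-normalised natural-log median intensity across replicate spots of either probe orientation was taken. Protein bound to the array was stained with Alexa488 anti-GST antibody and scanned at 488 nm. The protein, GST-tagged P. falciparum DNA-binding domains from E. coli at about 25 μg on average, had been applied for 1 h to an Agilent 4 × 180k array of primer-extended double-stranded 36-bp intergenic genomic probes and negative controls.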
row,Sequence,gcPBM binding intensity (ln)
1,CTATATAATATGAGCACACATAAGATTTGGTGTTAT [CACACA_site744],8.93 ± 0.34
2,AATATAAATAATGTTAAACACACATACCGATATATA [CACACA_site8869],9.02 ± 0.45
3,CATATATACGCATACACACACACACCCACACCCACA [CACACA_site1725],10.16 ± 0.05
4,ATTGTTTTGTAATATGAAAAAATTGTGTAATGTGTC [CACACA_negctrl_site1510],8.72 ± 0.4
5,TTTAAGCAAAAACACACACACATATATATATATATA [CACACA_site349],10.1 ± 0.16
6,AAATAGGGAATTTATGCACACAGTTAAGGGGGAAAA [CACACA_site2071],9.28 ± 0.26
7,TCTCATAGTAGACACACACACACACGCACATATATA [CACACA_site6916],10.1 ± 0.31
8,AGGATACACGGACACACACACATATAGATTTATATA [CACACA_site6552],9.78 ± 0.51
9,ATATTCTTTTTATGTGGTACTAATTTTTTTTTTTTA [XGTACX_site3791],8.66 ± 0.57
10,CGTGGGAGCAGACACACACACACACCCATATATATA [CACACA_site334],9.99 ± 0.5
11,ATTTTAGAATAAATTTTTTACATTAAAAAACTATTT [CACACA_negctrl_site1414],8.21 ± 0.54
12,AAAATCACAAGACACACACACACAAAAAAAAAAAAA [CACACA_site6791],9.94 ± 0.58
13,GGAAATTAACAGAACACAATGTAACAATTTCTAACA [CACACA_negctrl_site1250],8.85 ± 0.4
14,TATATGTAAATGGACACACACATATATATATATATA [CACACA_site3659],10 ± 0.13
15,AATAATATATATTGTACACACAAAATGGGAAAAAAA [CACACA_site5100],9.1 ± 0.33
16,TTCTTATATTGTACAGTACACACCTTTATAATGTTA [CACACA_site7953],9.15 ± 0.49
17,TAGTATAATATGAACACACACACACCCACAAAAAAA [CACACA_site2009],10 ± 0.29
18,AAAAAAAATAGACACACACACATACACATAAATATA [CACACA_site7742],9.82 ± 0.38
19,TATACACGCGGACACACACACACACGCAAAAAAAAA [CACACA_site6377],10 ± 0.23
20,AAAAAAAAAAAACACACACACACACCGACAAAATAT [CACACA_site8411],10.4 ± 0.25
21,AAACATAAGAGACACACACACATATATAAATAAATA [CACACA_site7674],9.79 ± 0.38

row,Sequence,gcPBM binding intensity (ln)
1,ATTTGGCAGAAACACACACACACACCCACCCACATA [CACACA_site589],10.2 ± 0.35
2,GTTTGGTGGTGTTTTGGTACGTACGGGGGGGTATGT [XGTACX_site1983],10.9 ± 0.18
3,TGTACCTTATTAATATATTTAACTCGCCTTATATAC [XGTACX_negctrl_site289],8.96 ± 0.36
4,CCCACAAAGGAATATACACACATATATATATATATA [CACACA_site4091],9.95 ± 0.18
5,GTATATATATATATATATATATATATATATATATAT [CACACA_negctrl_site609],9.63 ± 0.042
6,TATATATATTTATGTTGTACAAAATATTATTACGTA [XGTACX_site5384],8.57 ± 0.36
7,AAAAAAAAGAAAAACACACACATATATATATATAAT [CACACA_site4707],9.53 ± 0.42
8,ATATATATATATAATGCACACATTATAAATTATGTA [CACACA_site5802],9.02 ± 0.31
9,AAAAAAAACAGACACACACACATAAATATAAATAAA [CACACA_site6214],9.74 ± 0.31
10,CTTACATATTACATATGTACATATACACCTTATGTC [XGTACX_site4679],9.19 ± 0.41
11,ATTTATATATTGCCCACACACATGTGATTATTTATA [CACACA_site1714],9.28 ± 0.46
12,TTTTGTTGATTTATATCTGTAGGGTTTAATATAACA [XGTACX_negctrl_site174],8.51 ± 0.33
13,ATACAACATATATATACACACATATAATAATAATAA [CACACA_site3367],9.26 ± 0.38
14,TAAACAGAAGCACATACACACACTCAAAAAAAAAAA [CACACA_site3051],9.53 ± 0.39
15,CGAACAAACAAATAAACACACAAAAAAAAATATATA [CACACA_site1825],9.11 ± 0.5
16,ATTATGCACAGACACACACACACACTACTAAAAAAT [CACACA_site7252],10.2 ± 0.28
17,ATGCAAATGTGCATCACACACACTAATGGGTATGTA [CACACA_site2893],9.41 ± 0.31
18,CATACACAGAAACACACACACATATATACATATATA [CACACA_site1094],9.98 ± 0.24
19,ACTATTAAAATGAATACACACAAATATAAAAATATA [CACACA_site4145],8.96 ± 0.5
20,TTCTATTCAAATGCAAAATTATTAAATAAAAAATAA [GTGCAC_negctrl_site708],8.31 ± 0.43
21,AAAAAAAAAAGACACACACACACAAATACATACACA [CACACA_site6472],10.2 ± 0.042

row,Sequence,gcPBM binding intensity (ln)
1,AATATAAGCAAATACACACACACATATATATATATA [CACACA_site3805],10.29 ± 0.035
2,GGTATACACAAGTATACACACATATAAATATAAATA [CACACA_site7511],9.16 ± 0.49
3,TTTTGGTGGGTTACAAGTACTCAAAATGGATTGTTA [XGTACX_site1951],8.56 ± 0.38
4,ATAAATCAAAGGCACACACACAAAAAAAAAAAAAAA [CACACA_site160],9.62 ± 0.49
5,TTAATACCCGGACACACACACACAAAATAAAATACA [CACACA_site4296],9.85 ± 0.27
6,TATGAACACAGACACACACACAAAAAAAAAAAAAAA [CACACA_site7037],9.18 ± 0.56
7,AAAACAGACAAACACACACACACATATATATATATA [CACACA_site3393],10.37 ± 0.071
8,AAAAAAAAGAAAAAAACACACAATGGAAAAAATGTA [CACACA_site3675],8.93 ± 0.59
9,TGCACAGACGGACACACACACAACTAAAAAATAATG [CACACA_site5424],9.69 ± 0.61
10,GAATAATCCAAACACACACACACACCCGAATAAATA [CACACA_site482],10.3 ± 0.45
11,ATAATATAAATATGCACACAAATTATTACCCAAAAA [CACACA_site2524],9.03 ± 0.41
12,TTTTATGCTCAATTATTAAGAAATACTTTTTCTTCC [XGTACX_negctrl_site208],8.45 ± 0.68
13,AAAGGTTTATCTGATACACACATAAGTGATCAGGTT [CACACA_site6233],8.83 ± 0.33
14,CATACACAGAAACACACACACATATATATATATATA [CACACA_site4519],10.2 ± 0.3
15,ATTTTCTATTTTATTTGTACGTAATTTAATTTTTTT [XGTACX_site3609],8.96 ± 0.53
16,ACAAGAATACACCACGCACACACACTAGAGAAAAAA [CACACA_site9276],10.1 ± 0.54
17,AAAAAAAAAAAAAAAAAAAAACACCCAAAAAAATAT [XGTACX_negctrl_site210],8.86 ± 0.44
18,TTTTTAATCATAATATGTACATATAAAAATGGTTTG [XGTACX_site3996],8.54 ± 0.41
19,CACCCACACCAACACACACACATATATAATATATAT [CACACA_site595],9.88 ± 0.33
